High-throughput results as filed in PubChem.
RE007 growth inh – less growth of the S. pombe RE007 Vpr strain; actives 0.21% (n = 360,000); Potency, µM (top dose mostly 92.2 µM), actives largely listed as inhibitors; S. pombe RE007 Vpr strain, BacTiter-Glo ATP luminescence, 24 h; active = well fitted falling curve with a large enough effect; inconclusive = small, poorly fitted or top-dose-only effect; inactive = no such curve, though single readings can be large or run the other way; note: nearly all actives have a fitted effect of over 50% in size
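Fission yeast RE007 carrying one integrated HIV-1 vpr copy, seeded at OD 0.01 in PMG+AL medium with 23 nL pinned compound. Grown 24 h at 30 degrees; viability read by BacTiter-Glo luminescence after 5 min.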
Giardia FBPA inh-1 – blocks Giardia fructose-bisphosphate aldolase activity; actives 0.71% (n = 290,000); Potency, µM (top dose mostly 59.6 µM), hits mostly inhibitors; purified Giardia FBPA; A8B2U2; note: nearly all actives have a fitted effect of over 55% in size
Target sequence (A8B2U2 whole entry, looked up): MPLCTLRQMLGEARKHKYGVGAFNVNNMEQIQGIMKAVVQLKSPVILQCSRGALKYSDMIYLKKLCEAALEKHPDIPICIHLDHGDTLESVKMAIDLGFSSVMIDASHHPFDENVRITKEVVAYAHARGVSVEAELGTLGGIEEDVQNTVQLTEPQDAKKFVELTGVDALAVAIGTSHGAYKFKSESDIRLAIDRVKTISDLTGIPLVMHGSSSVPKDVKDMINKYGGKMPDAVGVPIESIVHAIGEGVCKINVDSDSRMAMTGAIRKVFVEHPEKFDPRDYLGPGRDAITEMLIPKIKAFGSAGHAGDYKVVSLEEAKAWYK
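Giardia FBPA (40 nM reagent) was preincubated 10 min at RT with compound (up to 57.5 uM final), then substrate plus GAPDH/TPI/NAD/arsenate coupling system with diaphorase/resazurin was added; resorufin fluorescence (525/598 nm) was read after 20 min.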
TbPYK inhibitor – blocks Trypanosoma brucei pyruvate kinase; TbPYK enzyme, Kinase-Glo Plus ATP luminescence, 45 min; actives 0.12% (n = 410,000); Q57TT1; Potency, µM (titrated, usually from 76.8 µM), usual class: inhibitors; note: nearly all actives have a fitted effect of over 50% in size
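Screened from lowest to highest concentration, compounds were pinned into TbPYK/substrate mixtures, and ADP (130 uM final) was added. Plates sat at room temperature for 45 min prior to Kinase-Glo Plus detection by luminescence.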
LmPK inhibitor – blocks Leishmania mexicana pyruvate kinase activity | Q27686 | purified LmPK, Kinase-Glo ATP luminescence, 1 h | Potency, µM (highest dose often 57.5 µM), usual class: inhibitors | actives 0.37% (n = 290,000) | AID 1721
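qHTS format; LmPK 0.1 nM; substrates PEP 0.5 mM and ADP 0.1 mM. One-hour room-temperature incubation, then coupled luciferase luminescence; 0.5 nM enzyme wells mark activation.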
Giardia growth – inhibitors of Giardia lamblia growth; shares compounds with Giardia FBPA inh-1; AID 2785; Potency, µM (series often up to 57.5 µM), hits mostly inhibitors; actives 5% (n = 1,500); Giardia lamblia trophozoite growth inhibition;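 note: trophozoites exposed to compound for 48 h at 37 °C; nearly all actives have a fitted effect of over 70% in size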
Mammalian tox – mammalian cytotoxicity of Giardia aldolase inhibitor hits; actives 4% (n = 1,500); shares compounds with Giardia FBPA inh-1; Potency, µM (doses to about 57.5 µM), actives largely listed as inhibitors; mammalian cell viability counter-screen, qHTS;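 note: Chinese hamster ovary cells used as mammalian cytotoxicity surrogate; viability measured as cellular ATP by luminescence; compound exposure lasted 48 h before reading; nearly all actives have a fitted effect of over 60% in size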
Giardia FBPA inh-2 – confirmation of Giardia fructose-bisphosphate aldolase inhibitors. Potency, µM (titrated, usually from 57.5 µM), actives largely listed as inhibitors. AID 2787. shares compounds with Giardia FBPA inh-1. actives 5% (n = 1,500). purified Giardia aldolase enzyme activity, qHTS; note: nearly all actives have a fitted effect of over 45% in size
Rabbit FBPA inh – selectivity test for Giardia aldolase inhibitors: rabbit aldolase; shares compounds with Giardia FBPA inh-1; Rabbit muscle FBPA enzyme inhibition, selectivity counter-screen; actives 4% (n = 1,500); Potency, µM (titrated, usually from 57.5 µM), usual class: inhibitors; note: nearly all actives have a fitted effect of over 60% in size
Target sequence (P00883 whole entry, looked up): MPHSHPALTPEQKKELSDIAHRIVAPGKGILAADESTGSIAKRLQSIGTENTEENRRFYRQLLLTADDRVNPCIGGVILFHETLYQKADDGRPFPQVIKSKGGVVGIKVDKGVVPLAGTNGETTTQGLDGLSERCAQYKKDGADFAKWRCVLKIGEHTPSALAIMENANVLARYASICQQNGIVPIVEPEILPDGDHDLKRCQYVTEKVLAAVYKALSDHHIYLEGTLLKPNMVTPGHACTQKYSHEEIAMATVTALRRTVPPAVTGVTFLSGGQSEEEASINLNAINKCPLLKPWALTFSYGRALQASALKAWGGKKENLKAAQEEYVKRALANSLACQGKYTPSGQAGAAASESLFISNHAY
GAPDH counter – counter-screen for Giardia aldolase inhibitors: GAPDH coupling enzyme | Potency, µM (doses to about 57.5 µM), usual class: inhibitors | shares compounds with Giardia FBPA inh-1 | GAPDH coupling enzyme counterscreen, biochemical, qHTS | actives 6% (n = 1,500); note: nearly all actives have a fitted effect of over 55% in size
Hits are given with their value; i = inactive; ? = inconclusive; nt = no result given; [ ] = dose if it differs, or a comment. Compounds with a hit are over-represented: about 0.95% of the library has one in this group of screens. Unless noted, calls come from the whole dose curve; as a rule, active = well fitted curve in the direction sought with a large enough effect; inconclusive = small, poorly fitted or top-dose-only effect, or another doubt; inactive = no such curve, though single readings can be large; an effect the other way counts as inactive or inconclusive.

SMILES | RE007 growth inh | Giardia FBPA inh-1 | TbPYK inhibitor | LmPK inhibitor | Giardia growth | Mammalian tox | Giardia FBPA inh-2 | Rabbit FBPA inh | GAPDH counter
Cc1cc(C)c(NC(=S)NCCCSC2CCCCC2)c(C)c1 | i | 16µM | i | i | ? | i | i | i | i
C/C(CC(=O)N1CCN(C=O)CC1)=N\NC(=O)c1ccc(Cl)cc1 | ? | i | i | i | nt | nt | nt | nt | nt
CN1CCO/C1=C(\C(Cl)=C(Cl)Cl)[N+](=O)[O-] | i | 18µM | i | i | i | i | i | i | i
N#Cc1cc2cc3c(cc2nc1N1CCCCC1)OCCO3 | i | 6.3µM | i | i | 56µM | i | i | i | i
CCOC(=O)C1CCCN(CCC(=O)Nc2ccc(C)c(C)c2)C1 (stereo unspecified) | i | i | i | i | nt | nt | nt | nt | nt
O=[N+]([O-])c1cccc(CN2CCN(Cc3ccc(Cl)cc3)CC2)c1 | i | 18µM | i | i | ? | i | i | i | i
O=C(O)c1nc(=O)[nH]c(=O)[nH]1 | nt | nt | i | nt | nt | nt | nt | nt | nt
CCOc1ccc(C(=O)NCC(=O)NCC(c2cccs2)N2CCOCC2)cc1 (stereo unspecified) | i | nt | i | nt | nt | nt | nt | nt | nt
CN1CCN(CC(=O)Nc2ccc(S(=O)(=O)N(C)C)cc2)CC1 | i | 14.1µM | i | i | ? | i | i | i | i
O=C(O)c1ccc[nH]c1=S | i | 4.5µM | i | i | i | i | i | i | i
Cc1ccc(OCCOCCN2CCCCC2)c([N+](=O)[O-])c1 | i | 20µM | i | i | i | i | i | i | i
CC(NC(=O)NNC(N)=S)(C(F)(F)F)C(F)(F)F | i | 18µM | i | i | i | i | i | i | i
CCOC(=O)c1cnc2ccc(C(=O)OC)cc2c1Nc1ccccc1CC | nt | nt | i | nt | nt | nt | nt | nt | nt
CCN1CCN(CC(=O)Nc2nc3ccccc3s2)CC1 | i | 10µM | i | i | i | i | i | i | i
CCN1CCN(CC(=O)Nc2ccc(C)c(Br)c2)CC1 | i | ? | i | i | nt | nt | nt | nt | nt
O=C(CC(NCc1ccccn1)C(=O)O)Nc1ccccc1Cl (stereo unspecified) | i | 6.3µM | i | i | ? | i | i | i | i
COc1ccccc1/C=C/C(=O)OCC(=O)NC(=O)NC1CCCC1 | i | nt | i | nt | nt | nt | nt | nt | nt
Cc1cc(NC(=O)CC#N)n(-c2nc3ccccc3[nH]2)n1 | i | 16µM | i | i | i | i | i | i | i
COc1ccc(C(=O)Nc2cc(C)nn2-c2nc3ccccc3[nH]2)c(OC)c1 | i | 18µM | i | i | i | ? | i | i | i
COc1ccc(NC(=O)Cn2c(=O)c3cc(Cl)ccc3n3nncc23)cc1 | nt | nt | i | nt | nt | nt | nt | nt | nt
COc1ccc(CCN(Cc2ccccn2)C(=S)Nc2cccc(SC)c2)cc1OC | i | 10µM | i | i | i | i | i | i | i
COC(=O)Cc1[nH]n(-c2nc3ccccc3s2)c(=O)c1C(C)=Nc1ccc(Cl)cc1 | ? | 16µM | i | i | ? | i | i | i | i
COCC(=O)Nc1nc2ccccc2s1 | i | i | i | i | nt | nt | nt | nt | nt
O=C(Nc1cccc(S(=O)(=O)N2CCCC2)c1)c1ccco1 | i | nt | i | nt | nt | nt | nt | nt | nt
CCS(=O)(=O)N1CCN(Cc2ccncc2)CC1 | i | 14µM | i | i | i | i | i | i | i
SMILES | RE007 growth inh | Giardia FBPA inh-1 | TbPYK inhibitor | LmPK inhibitor | Giardia growth | Mammalian tox | Giardia FBPA inh-2 | Rabbit FBPA inh | GAPDH counter
NC(=S)Nc1nc2ccccc2s1 | i | 5.6µM | i | i | i | ? | i | i | i
COc1cccc(C(=O)NC(=S)Nc2nnn(C)n2)c1 | i | 1.6µM | i | i | i | i | i | i | i
COCCNC(=S)NN=C1CCC(c2ccccc2)CC1 (stereo unspecified) | i | ? | i | i | nt | nt | nt | nt | nt
CC(=O)N[C@@H]1CCSC1=O | nt | i | i | nt | nt | nt | nt | nt | nt
Cc1ccc(NC(=O)CN2CCN(C)CC2)cc1Br | i | 15.8µM | i | i | ? | i | i | i | i
Cc1nc(NC(=O)c2ccccc2)sc1C | i | i | i | i | nt | nt | nt | nt | nt
Nn1c(C2COc3ccccc3O2)n[nH]c1=S (stereo unspecified) | i | 6.3µM | i | i | i | i | ? | ? | ?
COc1cc(NC(=O)CCN2CCN(c3ccccc3OC)CC2)cc(OC)c1 | i | nt | i | nt | nt | nt | nt | nt | nt
CCNC(=S)N/N=C(\C)c1ccco1 | i | 18µM | i | i | i | i | i | i | i
O=c1nc(N/N=C/c2c[nH]c3ccccc23)cn[nH]1 | i | 18µM | i | i | i | i | i | i | i
S=C(Nc1cccc(Cl)c1)Nc1cccc2cnccc12 | i | 0.25µM | i | i | i | i | ? | ? | 25µM
CC(C)(C)c1ccccc1OCCCCCn1ccnc1 | i | 18µM | i | i | i | i | i | i | i
O=C(CN1CCN(c2ccccc2F)CC1)Nc1nnc(C(F)(F)F)s1 | i | i | i | i | nt | nt | nt | nt | nt
O=C1NC(=O)/C(=C/c2ccc(-c3cc(C(=O)O)ccc3Cl)o2)S1 | i | 32µM | i | i | i | i | i | i | i
CC(C)c1nc(CNC(=O)C2CCC(=O)N(Cc3ccc(Cl)cc3)C2)no1 (stereo unspecified) | i | nt | i | i | nt | nt | nt | nt | nt
CN1CCc2c(sc(/N=C/c3c[nH]c4ccccc34)c2C#N)C1 | i | 18µM | i | i | i[10.4 µM] | i | i | i | ?
Cc1ccc(OCCOCCN2CCN(C)CC2)c([N+](=O)[O-])c1 | i | ? | i | i | nt | nt | nt | nt | nt
NS(=O)(=O)c1ccc(-c2ccc(C=O)o2)cc1 | i | i | i | i | nt | nt | nt | nt | nt
CCOC(=O)N1CCN(C(=O)Cc2ccccc2OC)CC1 | i | i | i | i | nt | nt | nt | nt | nt
CC(C)CCC(C)NC(=O)C1CCN(S(=O)(=O)/C=C/c2ccccc2)CC1 (stereo unspecified) | i | i | i | i | nt | nt | nt | nt | nt
COc1ccc(S(=O)(=O)NNC(N)=S)cc1 | i | 9.98µM | i | i | i | i | i | i | i
CCN(CC)c1nc(N2CCN(C)CC2)nc2ccccc12 | i | ? | i | i | nt | nt | nt | nt | nt
Cc1cc(N2CCCCC2)nc2ccc(NC(=O)/C=C/c3ccccc3OC(C)C)cc12 | nt | nt | i | nt | nt | nt | nt | nt | nt
Cc1cc(=O)n(C(C)Cc2ccccc2)n1C(C)Cc1ccccc1 (stereo unspecified) | i | nt | i | nt | nt | nt | nt | nt | nt
COc1ccc(CCNCc2cc(C)n(-c3ccc(OC)cc3)c2C)cc1 | i | 14µM | i | i | i[10.4 µM] | i | i | i | i
